Several values for one entry are separate records, joined by “and”; a condition that tells them apart may be missing. Identical values can stand only once. Screen size: about 16,000 compounds; about 2,600 (16%) were called active. Another 20% or so got no clear call; they are omitted. These entries were drawn from the full list. Values without a mark were called inactive. The call rests on the fitted dose curve; in most records, active means well fitted curve in the direction sought with a large enough effect; inconclusive means small, poorly fitted or top-dose-only effect, or effect the other way; inactive means no such curve, though single readings can be large or run the other way.

These results are taken from PubChem BioAssay AID1851 (National Center for Advancing Translational Sciences (NCATS), 2009).
On the % scale 0 is the no-effect control and ±100 the full control effect.

The assay deals with Cytochrome P450 2D6 (Homo sapiens) (UniProt P10635). The assay is described as follows: Cytochrome panel assay with activity outcomes. The conditions noted are these: recombinant CYP, pro-luciferin dealkylation, luminescence, p450-cyp2d6; series mostly up to 57.1 µM.
Chain of Cytochrome P450 2D6 (Homo sapiens) (P10635 whole entry, looked up): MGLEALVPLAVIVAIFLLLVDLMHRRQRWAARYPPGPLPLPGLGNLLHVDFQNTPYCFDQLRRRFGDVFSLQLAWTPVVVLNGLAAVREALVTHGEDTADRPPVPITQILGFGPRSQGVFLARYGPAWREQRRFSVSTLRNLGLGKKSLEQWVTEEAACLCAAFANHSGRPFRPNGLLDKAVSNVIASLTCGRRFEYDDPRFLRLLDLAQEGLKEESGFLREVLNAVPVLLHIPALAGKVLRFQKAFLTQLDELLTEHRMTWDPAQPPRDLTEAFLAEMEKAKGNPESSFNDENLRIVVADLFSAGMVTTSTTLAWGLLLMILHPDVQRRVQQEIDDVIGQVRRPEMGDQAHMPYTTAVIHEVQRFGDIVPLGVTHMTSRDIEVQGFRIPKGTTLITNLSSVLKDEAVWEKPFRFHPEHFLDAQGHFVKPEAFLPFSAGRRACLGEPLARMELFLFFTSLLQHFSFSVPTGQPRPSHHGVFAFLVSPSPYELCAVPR
Consider `O=c1nc(-c2ccccc2)n(-c2ccccc2)c2ncccc12`, for which the AC50 entry is “inactive”. Still for that read-out and setting: to `C/C=C\C[C@@H](C)[C@@H](O)[C@H]1C(=O)N[C@@H](CC)C(=O)N(C)CC(=O)N(C)[C@@H](CC(C)C)C(=O)N[C@@H](C(C)C)C(=O)N(C)[C@@H](CC(C)C)C(=O)N[C@@H](C)C(=O)N[C@H](C)C(=O)N(C)[C@@H](CC(C)C)C(=O)N(C)[C@@H](CC(C)C)C(=O)N(C)[C@@H](C(C)C)C(=O)N1C` belongs “inactive”; to `Cc1cccc2c1OCC/C2=N\NC(=O)COc1ccccc1Cl`, “inactive”; to `O=C(NNC(=S)NCc1ccco1)c1ccc(Cl)s1`, “inactive”. Still for that read-out and setting: to `CCC(=O)c1ccc2c(c1)N(CCCN(C)C)c1ccccc1S2` belongs 2 µM (active).

With `NC(=O)c1ncn([C@@H]2O[C@@H](CO)[C@@H](O)[C@H]2O)c1O`, the AC50 entry is “inactive”.

Regarding `O=[N+]([O-])c1cccc(/C=N/Nc2cc(Cl)nc(-c3ccccc3)n2)c1`, the AC50 entry was “inactive”. Turning to `CCc1cc2c(nc1CC)CCN(CC/C(C)=N/OCC[C@@H]1C=C[C@H](OC(C)=O)[C@H](COC(C)=O)O1)C2`, the activity, negative = inhibition was -5.93% [at 11.4 µM]. On to `CCNc1ncc2nc(CCc3ccccc3)c(=O)n(CCOC)c2n1`, for which the AC50 is 0.398 µM (active). The same measure, in the same setting: to `COc1ccc(NC(=O)CSc2nnc(C3CC3)n2-c2ccccc2)cc1` belongs “inactive”. On the same count and under the same terms, the same measure for `COc1cccc(NC(=O)c2oc3ccccc3c2NC(=O)c2ccc3c(c2)OCO3)c1`: “inactive”. Take `O=C(O)CN(CCN(CC(=O)O)CC(=O)O)CC(=O)O.[Mn]`: the activity, negative = inhibition was 9.26% [at 11.4 µM]. For `CO/N=C(\C(=O)N[C@@H]1C(=O)N2C(C(=O)O)=C(COC(C)=O)CS[C@@H]12)c1csc(N)n1`, the AC50 result is “inactive”. Still for that read-out and setting: to `O=C(Nc1ccc2c(c1)nc1n2CCN(C2CCCCC2)C1)NC1CCCCC1` belongs 12.6 µM (active). Same read-out and setting: to `O=c1cc(CSc2ccccc2)[nH]c(=S)[nH]1` belongs “inactive”; to `CCc1ccc(OCC(=O)OC2CCS(=O)(=O)C2)cc1` (stereo not given), “inactive”.

Turning to `O=S(=O)(c1cnccc1N1CCN(CCO)CC1)N1CCCC1`, the activity, negative = inhibition was 10% [at 11.4 µM]. For the compound `CC1(C)NC(=O)N(c2ccc([N+](=O)[O-])c(C(F)(F)F)c2)C1=O`, the AC50 result is “inactive”. `COC(=O)[C@@]1(Cc2ccccc2)[C@H]2c3cc(C(=O)N4CCCC4)n(Cc4nc5ccccc5[nH]4)c3C[C@H]2CN1C(=O)c1ccccc1`: the AC50 is 7.94 µM (active). Same read-out and setting: to `O=C(O)C1CCC(=O)N(C2CC2)C1c1ccccc1` (stereo not given) belongs “inactive”. On to `Cc1c(C)c(C)c(CC2(C)CSC2)c(CC2(C)CSC2)c1C`, for which the activity, negative = inhibition was 7.89% [at 11.4 µM]. In the case of `CCC/C=C(\CCC)C(NS(=O)(=O)c1cccs1)c1ccc(C(=O)OC)cc1` (stereo not given), the AC50 is 6.31 µM (active). The same measure, in the same setting: the same measure for `Cc1ccc(C(=O)NC(=S)NCC2CCCO2)cc1` (stereo not given): “inactive”; for `Fc1cc(Br)ccc1NC(=S)NCCc1ccccc1`: 20 µM (active); for `CCOC(=O)C1=C(C)NC(=O)NC1c1ccoc1` (stereo not given): “inactive”.

With `CO[C@@H]1COC(=O)C/C=C\[C@H](C)COC(=O)[C@H](Cc2ccccc2)NC(=O)C/C=C\[C@H]1C`, the activity, negative = inhibition was 9.42% [at 11.4 µM]. In the case of `c1c[nH]c(CN2CCOCC2)n1`, the activity, negative = inhibition was -10.1% [at 11.4 µM]. Same read-out and setting: to `CC(C)/C(=N/[N+](C)(C)C)c1ccccc1` belongs 6.75% [at 11.4 µM].

Consider `O=C(NCc1cccnc1)[C@@H]1[C@@H](C(=O)O)[C@H]2CC[C@@H]1O2`, for which the activity, negative = inhibition is 8.3% [at 11.4 µM].

`CCOc1ccc(-n2c(SCC(=O)Nc3ccccc3C)n[nH]c2=O)cc1`: the AC50 result is “inactive”.

For `Cc1ccccc1N(C(=O)Cc1cccs1)C(C(=O)NCC1CCCO1)c1cccnc1` (stereo not given), the AC50 result was “inactive”. Same read-out and setting: the same measure for `COCOc1cc(OC)ccc1C(=O)/C=C\c1ccc2c(c1)OCO2`: 3.98 µM (active). On the same count and under the same terms, the same measure for `N#Cc1ccc(CN2CCC3(CC2)CCN(C(=O)c2ccncc2)CC3)cc1`: 6.31 µM (active). On the same count and under the same terms, the same measure for `c1cncc(CNc2nc(-c3ccc4c(c3)OCO4)nc3ccccc23)c1`: 12.6 µM (active). Take `CCSC[C@@H](N)C(=O)O`: the activity, negative = inhibition was -5.75% [at 11.4 µM]. Consider `O=C(Nc1ccc(N=Nc2ccccc2)cc1)c1ccc(Cl)cc1Cl`, for which the AC50 result was “inactive”. As for `FC(F)(F)c1ccccc1-c1cncnc1NCCc1cnc[nH]1`, the AC50 was 12.6 µM (active). Take `CCOC(=O)CSC1=NC(=O)/C(=C\c2ccc(Cl)cc2)S1`: the AC50 entry was “inactive”. Take `CCOc1ccc(C(Nc2ccc(C)cc2)P2(=O)OCC(C)(C)CO2)cc1` (stereo not given): the AC50 entry is “inactive”. Take `O=C(O)c1ccccc1-c1ccccc1C(=O)Nc1ccc2c(c1)Cc1cc(F)ccc1-2`: the activity, negative = inhibition was -13.4% [at 11.4 µM].

Regarding `CCOC(=O)Cc1csc(NC(=O)c2c(-c3c(Cl)cccc3Cl)noc2C)n1`, the AC50 result was “inactive”.

As for `COc1ccc(Oc2ncc3nc(C)c(=O)n(C)c3n2)cc1`, the AC50 result was “inactive”.

In the case of `CC(C)(C)NC(=O)NC(=O)CSc1nnc2ccccn12`, the AC50 entry is “inactive”. In the case of `COc1ccc(OC[C@@H](CO)OC)cc1`, the activity, negative = inhibition was -7.62% [at 11.4 µM]. The same measure, in the same setting: to `CCOC(=O)c1c(C)c(C)n2c1NC(=O)C2` belongs -4.83% [at 11.4 µM]. For `O=C(N/N=C1/C[C@@H](O)[C@@H](O)[C@@H]2[C@@H]3C(=O)N(Cc4ccc5c(c4)OCO5)C(=O)[C@H]3CC[C@H]12)OCc1ccccc1`, the activity, negative = inhibition is -16.9% [at 11.4 µM]. As to `COc1cccc(Cn2c(=O)cnc3cnc(OC)nc32)c1`, the AC50 result was “inactive”. The same measure, in the same setting: the same measure for `Brc1[nH]nc2ccccc12`: “inactive”. On to `Fc1ccc([C@H]2CCNC[C@H]2COc2ccc3c(c2)OCO3)cc1`, for which the AC50 result is “inactive”. Turning to `CN(C)CCCN1c2ccccc2Sc2ccc3ccccc3c21`, the AC50 was 1.26 µM (active). Take `CCCCCOC(=O)c1c(N)n(CCOC)c2nc3ccccc3nc12`: the AC50 is 25.1 µM (active). The same measure, in the same setting: the same measure for `O=C(O)c1cc2c(o1)CCC/C2=N\O`: “inactive”. Still for that read-out and setting: the same measure for `CN(C)CCCn1c2c3ccccc3ccc2c2oc(=O)c3ccccc3c21`: 1.26 µM (active); for `COc1ccc2nc(SCC(=O)Nc3ccc4c(c3)OCCO4)[nH]c2c1`: “inactive”.

For the compound `CCN(C(=S)Nc1ccccc1F)C1CCCCC1`, the AC50 result was “inactive”. `CN1/C(=C\C=[N+](C)c2ccccc2)C(C)(C)c2ccccc21`: the AC50 was 0.316 µM (active). In the case of `C[C@]12CC[C@H]3c4ccc(OC[C@H]5CO5)cc4CC[C@H]3[C@H]1CC[C@@H]2O`, the activity, negative = inhibition was -13.3% [at 11.4 µM]. Still for that read-out and setting: the same measure for `Cc1cc2cc3c(C)cc(=O)oc3c(C)c2o1`: 2.76% [at 25.6 µM].

As for `Nc1ccc(S(=O)(=O)Nc2nccs2)cc1`, the AC50 result is “inactive”. Take `O=C(O)[C@H]1CCCC[C@@H]1C(=O)Nc1nc2ccccc2[nH]1`: the activity, negative = inhibition was -3.05% [at 11.4 µM]. Regarding `COC(=O)[C@H]1C[C@@H]1[C@H](NC(=O)c1cccnc1)c1ccccc1`, the AC50 entry was “inactive”.

Take `CC(C)Cc1nnc(NC(=O)c2ccc([N+](=O)[O-])cc2)s1`: the AC50 result was “inactive”. For `O=C(O)c1c2c(c(O)c3c1CN(C1CCCCC1)CO3)OCN(C1CCCCC1)C2`, the activity, negative = inhibition is 15.7% [at 11.4 µM]. Regarding `COc1ccc(/C=N\NC(=O)O)cc1`, the activity, negative = inhibition was 12.1% [at 11.4 µM]. For the compound `CC[N+](CC)(CC)CC(=O)Nc1c(C)cccc1C`, the AC50 result was “inactive”. With `O=C(CCN1CCN(CC(=O)Nc2ccccc2Cl)CC1)Nc1ccccc1F`, the AC50 is 1.26 µM (active). Turning to `O=C(C1=C(O)C(=O)N(Cc2ccco2)C1c1ccccc1)c1cccs1` (stereo not given), the AC50 result was “inactive”. Turning to `CO/N=C(\C)CCN1CCCCc2nc(C)c(C)cc21`, the half-maximal activity concentration (AC50) was 3.98 µM (active). Same read-out and setting: the same measure for `N#CCCn1c(=O)c(-c2ccccc2)nc2cnc(OCc3ccccc3)nc21`: “inactive”; for `Oc1cc(O)cc(/C=C\c2ccc(O)c(O)c2)c1`: “inactive”. Still for that read-out and setting: to `O=[N+]([O-])c1ccc(-c2cnc(SCc3ccccc3Cl)[nH]2)cc1` belongs 12.6 µM (active); to `Cn1c(=O)c(-c2ccc(Cl)cc2)nc2cnc(Oc3ccccc3)nc21`, “inactive”; to `Cc1cc2cc(C)c3nnc(SCC(=O)NCc4ccc5c(c4)OCO5)n3c2cc1C`, 17.8 µM (active). On the same count and under the same terms, to `COc1cc(OC)c(C2C(C(=O)Nc3ccc(C)cc3C)=C(C)Nc3ncnn32)cc1OC` (stereo not given) belongs “inactive”; to `Nc1nonc1-n1nncc1-c1ccccc1`, “inactive”. Turning to `CCN(CC)S(=O)(=O)c1cccc(C(=O)N[C@H](C(=O)OCC(=O)NC(=O)NC)C(C)C)c1`, the AC50 result was “inactive”. Same read-out and setting: the same measure for `Cc1nn(C)c(Cl)c1S(=O)(=O)N[C@@H](c1ccccc1)[C@]1(C)C[C@H]1[C@@H](C)C(=O)Nc1ccc2ccccc2c1`: “inactive”; for `Cc1nn(Cc2c(F)c(F)c(F)c(F)c2F)c(C)c1NC(=O)c1cccc(COc2ccc(Cl)cc2)c1`: “inactive”; for `Cc1onc(-c2c(F)cccc2Cl)c1C(=O)N[C@H]1C(=O)N2[C@H]1SC(C)(C)[C@H]2C(=O)O`: “inactive”. On the same count and under the same terms, to `O=C(Nc1ccc(Br)cc1)C1CCC(=O)N1Cc1ccccc1Cl` (stereo not given) belongs “inactive”; to `CCCCCC1=C2CNC(Cc3ccccc3)(C(=O)OC)C=C2C(C)C1=O` (stereo not given), 12.6 µM (active). Consider `O=C(O)[C@@H]1[C@@H]2C[C@@H]3[C@@H](OC(=O)[C@@H]31)[C@H]2Br`, for which the activity, negative = inhibition was 0.593% [at 11.4 µM]. On to `Cc1cc(C(C)(C)C)c(O)c(C)c1CC1=NCCN1`, for which the concentration at half-maximal activity (AC50) was 12.6 µM (active) and 3.98 µM (active) and 39.8 nM (active).

As for `COc1ccccc1OC[C@H](O)COC(N)=O`, the AC50 result was “inactive”. The same measure, in the same setting: to `CNC(=S)N1N=C(c2ccc(OC)cc2)CC1c1ccc(N(C)C)cc1` (stereo not given) belongs “inactive”; to `CC(C)(C)C1CCc2c(C(=O)N/N=C/c3cccs3)csc2C1` (stereo not given), “inactive”; to `CCOc1ccc(NC(=O)N2CCC(C(N)=O)(N3CCCCC3)CC2)cc1`, “inactive”. Same read-out and setting: to `Cc1c(C)c2c(c(C)c1O)CC[C@@](C)(CCC[C@@H](C)CCC[C@@H](C)CCCC(C)C)O2` belongs “inactive”. On to `CCOC(=O)Nc1ccc(C)cc1NC(=O)OCC`, for which the AC50 result was “inactive”.

On to `Cc1n[nH]c(=O)nc1NCc1ccccc1Cl`, for which the AC50 result was “inactive”.

Turning to `COc1cc(C2C(C#N)=C(N)OC3=C2C(=O)CCC3)cc(OC)c1OC(=O)N1CCOCC1` (stereo not given), the AC50 result is “inactive”. The same measure, in the same setting: to `COc1ccccc1-c1ccc2ncnc(N3CCOCC3)c2c1` belongs “inactive”; to `Cn1c(-c2ccc3c(c2)OCO3)cnc1NCc1ccccc1`, 0.794 µM (active).

For the compound `COc1ncc2nc(-c3cc(F)cc(F)c3)c(=O)n(-c3ccccc3)c2n1`, the AC50 result was “inactive”. On the same count and under the same terms, to `Cc1ccccc1NC(=O)C1CC(=O)N(c2ccc3c4c(cccc24)CC3)C1` (stereo not given) belongs “inactive”; to `CCC(C)(C(=O)NC1CCCC1)N(C(=O)c1ccccn1)c1ccccc1` (stereo not given), “inactive”. For `CCCCCCCCCCn1c2c(c(=N)c3c1CCC3)CCC2`, the AC50 is 3.55 µM (active). Same read-out and setting: to `COc1ccc(C(=O)Nc2cccc(/C(C)=N/NC(=O)c3ccc([N+](=O)[O-])cc3)c2)cc1OC` belongs “inactive”; to `c1ccc(Nc2ncnc3ccc(-c4ccc5c(c4)OCO5)cc23)cc1`, 0.126 µM (active); to `COC(=O)[C@@]1(Cc2ccc(F)cc2)[C@H]2c3cc(C(=O)N4CCCC4)n(Cc4c(CO)[nH]cc(C)c4=O)c3C[C@H]2CN1C(=O)c1ccccc1`, 12.6 µM (active).
